# Reference: PMC5540273 (PLoS ONE, 2017)
# Assays:
# Conditions in all cases: concentration: 1 μM, replicates: in singlicate; n = 1
# PRKD3 = tested on: PRKD3
# PRKG1 = tested on: PRKG1
# PRKG2 = tested on: PRKG2
# PRKR = tested on: T1, PRKR
# T1 construct: gene EIF2AK2
# PRKX = tested on: PRKX
# PRP4 = tested on: PRP4
# PYK2 = tested on: T2, PYK2
# T2 construct: gene PTK2B
# QSK = tested on: QSK
# RAF1 = tested on: RAF1
# RET = tested on: RET
# 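Note: KINOMEscan kinase panel screen.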
SMILES,%Inh (PRKD3),%Inh (PRKG1),%Inh (PRKG2),%Inh (PRKR),%Inh (PRKX),%Inh (PRP4),%Inh (PYK2),%Inh (QSK),%Inh (RAF1),%Inh (RET)
O=C(O)C(F)(F)F.O=c1[nH]ccc2nc(N[C@@H]3CCNC3)nc(Nc3cc(Cl)cc(Cl)c3)c12 [GSK2188764],96.5%,61%,98.5%,76%,95%,63%,98.8%,38%,0%,51%
Cc1cc(-c2ccnc(Nc3cccc(C#N)c3)n2)cc(C)c1O [GSK1440913],0%,0%,0%,52%,0%,92.8%,27%,23%,13%,0%
Cc1ccc(-c2ccc3occ(-c4ccc(S(C)=O)cc4)c3c2)nn1 (stereo not drawn),0%,14%,0%,0%,0%,13%,0%,0%,6%,0%
O=C(Nc1n[nH]c2nc(-c3cccc(O)c3)ccc12)C1CC1 [SB-711805],0%,21%,35%,100%,0%,0%,11%,18%,6%,0%
CC(C)c1nc(-c2ccc(F)c(NS(=O)(=O)c3c(F)cccc3F)c2)c(-c2ccnc(Nc3ccc(N4CCOCC4)nc3)n2)s1 [GSK1804250],100%,1%,1%,35%,23%,2%,50%,32%,95.3%,89%
Cc1ccc(O)cc1Nc1ccnc2cc(-c3ccc(CN4CCCCC4)o3)ccc12 [GW557777],95.1%,0%,0%,1%,0%,0%,5%,41%,7%,100%
Nc1ncnc2scc(-c3ccc(NC(=O)Cc4cc(F)ccc4F)cc3)c12.O=C(O)C(F)(F)F [SB-731254-M],14%,0%,0%,15%,14%,26%,21%,32%,10%,23%
Cc1cc(-c2c(-c3ccc(F)cc3)ncn2CCCN2CCOCC2)nc(N)n1 [SB-222517],0%,0%,0%,16%,0%,0%,10%,23%,0%,13%
CCn1c(-c2nonc2N)nc2c(-c3ccccc3)ncc(OCCCN)c21.O=C(O)C(F)(F)F.O=C(O)C(F)(F)F [GSK260205],100%,5%,95.7%,0%,28%,27%,6%,27%,6%,91.7%
